Experiment [1] is described as follows: qHTS assay to identify small molecule antagonists of the glucocorticoid receptor (GR) signaling pathway - cell viability counter screen (AID 720693). Note: nearly all actives have a fitted effect of over 55% in size. Note: potency is the fitted concentration of half-maximal effect.
A short description of experiment [2]: qHTS assay for identifying genotoxic compounds that show differential cytotoxicity against isogenic chicken DT40 cell lines with known DNA damage response pathways - wild type cell line (AID 743012). Note: nearly all actives have a fitted effect of over 60% in size. Note: potency is the fitted concentration of half-maximal effect. A digest of the protocol:
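Wild type DT40, 300 cells/well, ~0.5 h settle at 37 C/5% CO2; compounds in DMSO added by pintool; 40 h at 37 C/5% CO2; CellTiter-Glo, 30 min RT; luminescence.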
(qHTS replaces the single test concentration by a dilution series.)

Experiment [3] can be described thus: qHTS assay for identifying genotoxic compounds that show differential cytotoxicity against isogenic chicken DT40 cell lines with known DNA damage response pathways - Rev3 mutant cell line (AID 743014). Note: nearly all actives have a fitted effect of over 55% in size. Note: potency is the fitted concentration of half-maximal effect.
Experiment [4] can be described thus: qHTS assay for identifying genotoxic compounds that show differential cytotoxicity against isogenic chicken DT40 cell lines with known DNA damage response pathways - Rad54/Ku70 mutant cell line (AID 743015). Note: nearly all actives have a fitted effect of over 60% in size. Note: potency is the fitted concentration of half-maximal effect.
Experiment [5] can be described thus: qHTS assay to identify small molecule antagonists of the androgen receptor (AR) signaling pathway - cell viability counter screen (AID 743033; note: nearly all actives have a fitted effect of over 45% in size; note: potency is the fitted concentration of half-maximal effect).
For experiment [6], the target named is Androgen receptor (Homo sapiens) (UniProt P10275). As to the kind of experiment: qHTS assay to identify small molecule antagonists of the androgen receptor (AR) signaling pathway (AID 743035; active = well fitted inhibition curve with a large enough effect in the signal ratio in the repeat runs, not every such curve was filed as active; inconclusive = weak or mixed curves, or effect the other way; inactive = no such curve, though single readings can be large or run the other way; the % refers to the signal ratio; note: potency is the fitted concentration of half-maximal effect). A digest of the protocol: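 Fluorescence from a beta-lactamase FRET substrate (LiveBLAzer B/G, 2 h, room temperature) measured inhibition of R1881-stimulated signaling in GeneBLAzer AR-UAS-bla HEK293 cells exposed to compound for 16 h at 37C.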
Chain of Androgen receptor (Homo sapiens) (P10275 whole entry, looked up): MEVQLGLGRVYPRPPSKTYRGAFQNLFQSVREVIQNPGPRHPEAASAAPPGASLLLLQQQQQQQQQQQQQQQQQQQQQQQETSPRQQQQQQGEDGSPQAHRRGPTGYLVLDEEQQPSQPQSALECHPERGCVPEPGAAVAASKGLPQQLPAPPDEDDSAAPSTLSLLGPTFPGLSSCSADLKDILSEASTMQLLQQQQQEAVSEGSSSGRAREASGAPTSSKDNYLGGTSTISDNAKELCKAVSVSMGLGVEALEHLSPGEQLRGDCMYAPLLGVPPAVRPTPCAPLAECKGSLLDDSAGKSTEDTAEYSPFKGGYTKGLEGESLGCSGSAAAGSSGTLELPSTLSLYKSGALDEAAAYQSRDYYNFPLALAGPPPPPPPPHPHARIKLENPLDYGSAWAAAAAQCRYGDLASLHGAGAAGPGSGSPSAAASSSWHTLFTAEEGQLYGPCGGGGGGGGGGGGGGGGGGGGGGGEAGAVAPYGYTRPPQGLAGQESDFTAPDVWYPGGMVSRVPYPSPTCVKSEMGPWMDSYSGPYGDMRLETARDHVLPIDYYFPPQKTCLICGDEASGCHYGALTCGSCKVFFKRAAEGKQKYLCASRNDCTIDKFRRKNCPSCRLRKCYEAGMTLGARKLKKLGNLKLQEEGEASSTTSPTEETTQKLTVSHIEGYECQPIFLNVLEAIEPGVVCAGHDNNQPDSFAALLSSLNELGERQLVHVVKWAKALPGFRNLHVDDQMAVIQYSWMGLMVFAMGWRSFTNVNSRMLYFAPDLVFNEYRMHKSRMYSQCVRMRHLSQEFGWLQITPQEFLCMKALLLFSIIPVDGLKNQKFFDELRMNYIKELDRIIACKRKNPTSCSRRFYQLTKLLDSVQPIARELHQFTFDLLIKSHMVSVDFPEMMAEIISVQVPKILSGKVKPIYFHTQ

The target is the same in experiment [7]. As to the kind of experiment: qHTS assay to identify small molecule agonists of the androgen receptor (AR) signaling pathway using the MDA cell line (AID 743040; note: nearly all actives have a fitted effect of over 20% in size). A digest of the protocol:
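After a 5 h incubation at 37C and 0% CO2, MDA-kb2 reporter cells were dosed with compounds in DMSO and kept 16 h under the same conditions. Luciferase activity was then read as luminescence with ONE-Glo.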

A short description of experiment [8]: qHTS assay to identify small molecule antagonists of the androgen receptor (AR) signaling pathway using the MDA cell line - cell viability counter screen (AID 743041; note: nearly all actives have a fitted effect of over 45% in size; note: potency is the fitted concentration of half-maximal effect). A digest of the protocol: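 R1881-driven MDA-kb2 AR-luc cells, 3,000/well, were dosed with library compounds for 16 h; cell health came from CellTiter-Fluor fluorescence in the reporter wells.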

The target in experiment [9] is Androgen receptor (Homo sapiens) (UniProt P10275). In words: qHTS assay to identify small molecule antagonists of the androgen receptor (AR) signaling pathway using the MDA cell line (AID 743042; note: nearly all actives have a fitted effect of over 55% in size; note: potency is the fitted concentration of half-maximal effect). The method in brief:
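Antagonist mode: compounds plus R1881 agonist added to MDA-kb2 AR-luc cells, incubated 16 h at 37C. Luciferase reporter luminescence quantified, with multiplexed CellTiter-Fluor readout for cell viability.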

Experiment [10] is described as follows: qHTS assay to identify small molecule antagonists of the thyroid receptor (TR) signaling pathway - cell viability counter screen (AID 743064). Note: nearly all actives have a fitted effect of over 50% in size. Note: potency is the fitted concentration of half-maximal effect. The method in brief:
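CellTiter-Fluor readout, 30 min at 37 °C/5% CO2, following 23.5 h incubation of GH3.TRE-Luc cells with test compound and 1 nM T3 (final).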

The nature of experiment [11]: qHTS assay to identify small molecule antagonists of the thyroid receptor (TR) signaling pathway (AID 743065). Note: nearly all actives have a fitted effect of over 55% in size. Note: potency is the fitted concentration of half-maximal effect. A digest of the protocol:
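Antagonism measured as loss of luciferase signal in GH3 cells stably carrying a TRE-luciferase reporter, co-treated with compound and T3 (1 nM final) for 23.5 h at 37 C. Viability was read in the same well by CellTiter-Fluor.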

Experiment [12] concerns thyroid hormone receptor (rat, GH3 cells). As to the kind of experiment: qHTS assay to identify small molecule agonists of the thyroid receptor (TR) signaling pathway (AID 743066; calls by dose curve).
The target of experiment [13] is Estrogen receptor (Homo sapiens) (UniProt P03372). In words: qHTS assay to identify small molecule antagonists of the estrogen receptor alpha (ER-alpha) signaling pathway (AID 743069; active = well fitted curve in the direction sought with a large enough effect in the signal ratio in the repeat runs, not every such curve was filed as active; inconclusive = weak or mixed curves, or effect the other way; inactive = no such curve, though single readings can be large or run the other way; the % refers to the signal ratio; note: potency is the fitted concentration of half-maximal effect). A digest of the protocol:
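Compound effects are measured against 17beta-estradiol stimulation in HEK293 cells with a UAS-controlled beta-lactamase reporter for ER-alpha. Exposure lasts 18 hr at 37C; LiveBLAzer B/G FRET substrate follows for 2 hr at room temperature.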

The nature of experiment [14]: qHTS assay to identify small molecule antagonists of the estrogen receptor alpha (ER-alpha) signaling pathway - cell viability counter screen (AID 743074; calls by dose curve;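 note: HEK293 cells carrying ER-alpha-UAS-bla reporter stimulated with 17beta-estradiol; nearly all actives have a fitted effect of over 45% in size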; note: potency is the fitted concentration of half-maximal effect).
Experiment [15] in a line: qHTS assay to identify small molecule antagonists of the estrogen receptor alpha (ER-alpha) signaling pathway using the BG1 cell line - cell viability counter screen (AID 743081).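 Note: compound given together with 17beta-estradiol as the ER stimulus; nearly all actives have a fitted effect of over 45% in size.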 Note: potency is the fitted concentration of half-maximal effect.
Experiment [16] deals with Aromatase (Homo sapiens) (UniProt P11511). As to the kind of experiment: qHTS assay to identify aromatase inhibitors (AID 743083). Note: nearly all actives have a fitted effect of over 55% in size. Note: potency is the fitted concentration of half-maximal effect.
Chain of Aromatase (Homo sapiens) (P11511 whole entry, looked up): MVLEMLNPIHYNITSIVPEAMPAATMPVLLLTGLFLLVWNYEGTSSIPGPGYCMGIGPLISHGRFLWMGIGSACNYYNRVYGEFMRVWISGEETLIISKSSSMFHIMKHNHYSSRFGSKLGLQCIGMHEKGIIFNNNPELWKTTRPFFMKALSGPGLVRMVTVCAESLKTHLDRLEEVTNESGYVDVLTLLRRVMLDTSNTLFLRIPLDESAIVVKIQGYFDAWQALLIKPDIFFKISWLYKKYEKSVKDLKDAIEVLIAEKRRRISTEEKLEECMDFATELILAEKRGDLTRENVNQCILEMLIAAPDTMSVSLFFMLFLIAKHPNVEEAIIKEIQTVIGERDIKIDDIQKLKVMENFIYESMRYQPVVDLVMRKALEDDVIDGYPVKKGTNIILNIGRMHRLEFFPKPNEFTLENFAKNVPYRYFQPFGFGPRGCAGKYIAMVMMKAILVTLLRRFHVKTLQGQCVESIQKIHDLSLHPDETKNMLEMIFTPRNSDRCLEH
In experiment [17] the target is Estrogen receptor (Homo sapiens) (UniProt P03372). In words: qHTS assay to identify small molecule agonists of the estrogen receptor alpha (ER-alpha) signaling pathway (AID 743075; calls by dose curve; note: potency is the fitted concentration of half-maximal effect).
Chain of Estrogen receptor (Homo sapiens) (P03372 whole entry, looked up): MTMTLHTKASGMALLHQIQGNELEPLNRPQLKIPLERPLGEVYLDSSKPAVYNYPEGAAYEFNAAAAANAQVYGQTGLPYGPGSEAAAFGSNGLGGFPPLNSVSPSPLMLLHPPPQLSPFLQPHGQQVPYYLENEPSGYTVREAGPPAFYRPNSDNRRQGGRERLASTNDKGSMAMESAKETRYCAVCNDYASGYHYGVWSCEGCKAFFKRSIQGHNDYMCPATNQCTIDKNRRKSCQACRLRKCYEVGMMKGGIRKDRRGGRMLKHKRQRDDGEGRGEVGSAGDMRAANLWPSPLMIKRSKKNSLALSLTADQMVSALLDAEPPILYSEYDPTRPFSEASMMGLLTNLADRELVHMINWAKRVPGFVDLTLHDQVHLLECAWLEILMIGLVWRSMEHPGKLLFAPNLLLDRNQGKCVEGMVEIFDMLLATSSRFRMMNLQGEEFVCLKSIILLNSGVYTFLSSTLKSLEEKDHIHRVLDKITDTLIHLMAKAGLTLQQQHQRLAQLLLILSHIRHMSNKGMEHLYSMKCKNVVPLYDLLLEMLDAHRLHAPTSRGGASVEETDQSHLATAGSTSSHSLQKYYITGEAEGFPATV
The target is the same in experiment [18]. In words: qHTS assay to identify small molecule agonists of the estrogen receptor alpha (ER-alpha) signaling pathway using the BG1 cell line (AID 743079). Note: nearly all actives have a fitted effect of over 20% in size. Note: potency is the fitted concentration of half-maximal effect.
Experiment [19] can be described thus: qHTS assay to identify small molecule antagonists of the estrogen receptor alpha (ER-alpha) signaling pathway using the BG1 cell line (AID 743080; calls by dose curve;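 note: BG1 cells stimulated with 17beta-estradiol alongside compound; nearly all actives have a fitted effect of over 25% in size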; note: potency is the fitted concentration of half-maximal effect). A digest of the protocol: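 Readout is ONE-Glo luminescence, taken 30 min at room temperature after reagent addition, preceded by a CellTiter-Fluor viability read; BG1-Luc-4E2 cells had received compound and 17beta-estradiol for 21.5 h at 37 C.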

Experiment [20] deals with Androgen receptor (Homo sapiens) (UniProt P10275). In words: qHTS assay to identify small molecule agonists of the androgen receptor (AR) signaling pathway (AID 743036; active = well fitted activation curve with a large enough effect in the signal ratio in the repeat runs, with a control signal flat, not every such curve was filed as active; inconclusive = weak or mixed curves, or effect the other way; inactive = no such curve, though single readings can be large or run the other way; the % refers to the signal ratio). A digest of the protocol:
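Following a 4 h settling period, AR-UAS-bla HEK293 cells were dosed with compounds for 16 h at 37C. A 2 h room-temperature incubation with LiveBLAzer B/G FRET substrate preceded the fluorescence measurement.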

Where “and” joins values, the source holds several entries; their conditions need not be identical. Equal values may be shown once. The source holds several records for some structures; these can differ, active in one and inactive in another. Calls of active or inactive are those of the source. Unless noted, calls come from the whole dose curve; as a rule, active = well fitted curve in the direction sought with a large enough effect in the repeat runs; inconclusive = weak or mixed curves; inactive = no such curve, though single readings can be large; an effect the other way counts as inactive or inconclusive.

Regarding `CC(=O)C(Cl)(Cl)Cl`, the Potency entry in experiment [1], in experiment [7] and in experiment [14] was “inactive” each time. The Potency in experiment [2] was 13.2 µM (active); in experiment [3] it was 16.6 µM (active); in experiment [4], 16.6 µM (active); in experiment [5] it was 10.6 µM (active); in experiment [6], 5.31 µM (active); in experiment [8] it was 26.4 µM (active). The Potency in [9] is 13.2 µM (active); in experiment [10] it was 5.9 µM (active); in [11] it was 2.35 µM (active); in experiment [13] it was 1.88 µM [inconclusive] (active); in experiment [15], 23.5 µM (active); in experiment [16] it was 13.2 µM (active). The compound was classed as inactive in experiment [12].
In the case of `Cc1cc(C)c(C2=C(OC(=O)CC(C)(C)C)C3(CCCC3)OC2=O)c(C)c1`, the Potency entry in experiment [1], in [2], in [3], in experiment [4], in [5] and in [8] was “inactive” each time. Besides, the Potency result in [10], in experiment [11], in experiment [13], in experiment [14], in experiment [17] and in [18] was “inactive” each time. Also, the Potency entry in experiment [19], in [15] and in experiment [16] was “inactive” in each case. For the same compound, the call in experiment [12] was inactive.
For `O=[N+]([O-])c1cc([N+](=O)[O-])c2ccccc2c1`, the Potency result in experiment [1], in experiment [5], in [7] and in experiment [11] was “inactive” throughout. For the same compound, the results for the Potency in experiment [2], in experiment [3] and in experiment [4] were 6.11 µM (active), 13.7 µM (active) and 7.52 µM (active), respectively. In [12], the compound was classed as inactive.
Take `ClC1=C(Cl)C2(Cl)C3C(Cl)C(Cl)CC3C1(Cl)C2(Cl)Cl` (centres undefined): the Potency entry in [1], in experiment [20], in [7], in experiment [8], in experiment [9] and in experiment [15] was “inactive” throughout. The Potency result in experiment [2] was “inactive and 21.7 µM (active)”; in experiment [3], 30.6 µM (active); in [4], 24.3 µM (active); in experiment [5], 49 µM (active); in experiment [6] it was 48.8 µM (active) and 43.6 µM (active); in experiment [10] it was 21.6 µM (active) and 24.3 µM (active). Further, the Potency in [11] is 24.3 µM (active); in [17], 54.8 µM [inconclusive] (active); in experiment [16], 68.4 µM (active). Further, in experiment [12], the compound was classed as inactive.
Take `CC(=O)O[C@H]1CC[C@@]2(C)C(=CC[C@@H]3[C@@H]2CC[C@]2(C)C(=O)CC[C@@H]32)C1`: the Potency result in [1], in [2], in experiment [3], in [4], in experiment [5] and in experiment [20] was “inactive” in each case. The Potency entry in experiment [7], in experiment [8], in experiment [9], in experiment [10], in experiment [11] and in experiment [14] was “inactive” in each case. In addition, the Potency result in [19], in experiment [15] and in [16] was “inactive” each time. In experiment [12], the outcome was inactive. In addition, the Potency in experiment [17] is 811 nM [inconclusive] (active) and 490 nM [inconclusive] (active); in [18], 320 nM (active) and 86.3 nM (active).
Regarding `CC(C)CC(C)N` (centres undefined), the Potency entry in experiment [1], in [2], in [3], in experiment [4], in [5] and in [8] was “inactive” each time. In addition, the Potency entry in experiment [10], in [11], in experiment [13], in experiment [14], in [17] and in experiment [18] was “inactive” in each case. Further, the Potency entry in [19], in [15] and in experiment [16] was “inactive” throughout. Further, in [12], the compound was called inactive.
`C[C@@H]1O[C@@H](O[C@H]2C[C@@H](O)[C@]3(CO)[C@H]4[C@H](O)C[C@]5(C)[C@@H](C6=CC(=O)OC6)CC[C@]5(O)[C@@H]4CC[C@]3(O)C2)[C@H](O)[C@H](O)[C@H]1O`: the Potency in experiment [1] was 379 nM (active) and 213 nM (active) and 58.5 nM (active); in experiment [2], 2.11 µM (active) and 1.88 µM (active) and 1.3 µM (active); in experiment [3], 2.11 µM (active) and 1.88 µM (active) and 517 nM (active); in experiment [4], 1.88 µM (active) and 580 nM (active); in experiment [5], 67.4 nM (active) and 53.5 nM (active) and 11.7 nM (active); in experiment [6], 213 nM (active) and 190 nM (active) and 46.5 nM (active). Moreover, the Potency is 841 nM (active) and inactive in [9]; 0.0425 µM (active) in [14]; 531 nM (active) and 163 nM (active) in experiment [19]. For the same compound, the Potency result in experiment [7], in experiment [8], in experiment [10], in experiment [11], in experiment [17] and in experiment [15] was “inactive” in each case. The compound was classed as inactive in experiment [12].
Turning to `O=C(NC(=O)c1c(F)cccc1F)Nc1cc(Cl)c(OC(F)(F)C(F)F)c(Cl)c1`, the Potency entry in experiment [1], in [2], in [3], in experiment [5], in experiment [7] and in experiment [8] was “inactive” in each case. Moreover, the Potency result in experiment [9], in [10], in [11], in [13], in experiment [14] and in experiment [17] was “inactive” each time. Besides, the Potency entry in [15] and in [16] was “inactive” throughout. Besides, the Potency in experiment [4] was 21.7 µM (active). Besides, the compound was called inactive in [12].
`CN(C)CCc1c[nH]c2ccc(O)cc12`: the Potency result in experiment [1], in experiment [2], in experiment [3], in experiment [4], in experiment [5] and in experiment [6] was “inactive” each time. Moreover, the Potency entry in experiment [20], in experiment [7], in experiment [8], in experiment [9], in experiment [10] and in experiment [11] was “inactive” throughout. In addition, the Potency entry in [15] and in [16] was “inactive” throughout. The compound was called inactive in experiment [12].
Consider `CC(C)(O)c1cnn2c(-c3ccc(F)c(-c4c(F)cccc4C#N)c3)cnc2n1`, for which the Potency entry in experiment [1], in experiment [5], in experiment [7], in experiment [9], in [14] and in [15] was “inactive” throughout. Moreover, the Potency in experiment [2] is 48.6 µM (active); in experiment [3], 30.6 µM (active); in [4], 21.7 µM (active); in [16], 54.5 µM (active). The compound was classed as inactive in experiment [12].
On to `C=CC(=O)OCC(COC(=O)C=C)(COC(=O)C=C)COC(=O)C=C`, for which the Potency in experiment [1] was 8.71 µM (active); in experiment [2], 0.77 µM (active); in experiment [3], 0.969 µM (active); in [4] it was 0.686 µM (active); in experiment [5], 6.92 µM (active); in experiment [6], 4.36 µM (active). Also, the Potency is 7.7 µM (active) in [8]; 1.93 µM (active) in experiment [9]; 2.73 µM (active) in experiment [10]; 1.93 µM (active) in experiment [11]; 43.6 µM (active) in experiment [14]; 27.5 µM [inconclusive] (active) in experiment [17]. The values for the Potency in experiment [15] and in [16] were 24.3 µM (active) and 3.06 µM (active), respectively. Also, in [7], the Potency entry is “inactive”. In addition, the compound was called inactive in experiment [12].
